Reference: the supplement of paper PMC13380429

Tested on: Vero E6 infected with SARS-CoV-2
Experiment: inhibition of SARS-CoV-2 cytopathic effect; higher = more antiviral protection, active = above 15
Details: 48 h

Measured: inhibition of SARS-CoV-2 cytopathic effect

Cc1cc(C)n(-c2cccc([C@H](CC(=O)O)CN3CC[C@@H](CCc4ccc5c(n4)NCCC5)C3)c2)n1 [integrin-antagonist-1]
inactive: 1 nM 6.72% | 8.33 nM 7.35% | 100 nM 0.83% | 833.33 nM 0.99% | 10000 nM -0.92%

COc1cc(C(=O)N2CCOCC2)cc(OC)c1OC [trimetozine]
inactive: 1 nM 0.84% | 8.33 nM 0.93% | 100 nM 1.16% | 833.33 nM 4.1% | 10000 nM 2.28%

Fc1ccc(CN2CCC(Nc3ccc(C(F)(F)F)nn3)CC2)cc1F
inactive: 1 nM 0.35% | 8.33 nM 2.13% | 100 nM 2.17% | 833.33 nM 1.38% | 10000 nM -6.9%

COc1c(C)c2c(c(O)c1C/C=C(\C)CCC(=O)O)C(=O)OC2 [mycophenolic-acid]
inactive: 1 nM -0.65% | 8.33 nM -1.16% | 100 nM 0.96% | 833.33 nM 2.06% | 10000 nM 12.9%

O=[N+]([O-])c1ccc2c(c1)S(=O)(=O)C=C2 [stattic]
inactive: 1 nM -2.62% | 8.33 nM -2.1% | 100 nM -5.02% | 833.33 nM 5.41% | 10000 nM -2.07%

C=CCN(C)CCCCCCOc1ccc(C(=O)c2ccc(Br)cc2)c(F)c1
inactive: 1 nM 0.63% | 8.33 nM 1.12% | 100 nM 2.12% | 833.33 nM 0.47% | 10000 nM 13.8%

CC(SC(=O)c1cccs1)C(=O)NCC(=O)O (stereo not given) [stepronin]
inactive: 1 nM 2.01% | 8.33 nM -0.48% | 100 nM 1.48% | 833.33 nM 0.5% | 10000 nM -1.74%

O=[N+]([O-])c1nccn1CC(O)CN1CCCCC1 (stereo not given) [pimonidazole]
inactive: 1 nM 0.08% | 8.33 nM 0.87% | 100 nM 1.45% | 833.33 nM 2.08% | 10000 nM -0.59%

O=C1NC(=O)c2c1c1c3ccccc3n3c1c1c2c2ccccc2n1C1CCC3O1
inactive: 1 nM 0.12% | 8.33 nM 2.27% | 100 nM -1.21% | 833.33 nM 4.22% | 10000 nM 8.57%

N#CCNC(=O)c1ccc(-c2ccnc(Nc3ccc(N4CCOCC4)cc3)n2)cc1
inactive: 1 nM -0.49% | 8.33 nM -0.77% | 100 nM -0.33% | 833.33 nM -4.04% | 10000 nM -6.6%

COC(=O)[C@H](c1ccccc1Cl)N1CCc2sccc2C1 [clopidogrel]
inactive: 1 nM 0.4% | 8.33 nM 0.66% | 100 nM 1.82% | 833.33 nM -3.38% | 10000 nM -0.85%

Cc1cc(O)cc(C)c1Cl [chloroxylenol]
inactive: 1 nM -0.09% | 8.33 nM 1.72% | 100 nM -1.3% | 833.33 nM -0.83% | 10000 nM 0.1%

O[C@@H](CN1CCNCC1)Cn1c2ccc(Br)cc2c2cc(Br)ccc21 [BAX-channel-blocker]
inactive: 1 nM 10.2% | 8.33 nM 4.29% | 100 nM 2.27% | 833.33 nM 2.49% | 10000 nM -21.9%

Nc1c2ccccc2nc2ccccc12 [9-aminoacridine]
inactive: 1 nM -6.32% | 8.33 nM 1.57% | 100 nM -3.73% | 833.33 nM 0.13% | 10000 nM -28.3%

COCCOc1ccc(N2CCN(CCn3ncc4c3nc(N)n3nc(-c5ccco5)nc43)CC2)cc1 [preladenant]
inactive: 1 nM 1.43% | 8.33 nM 0.62% | 100 nM 3.21% | 833.33 nM 0.67% | 10000 nM 2.45%

NCCc1ccc(O)c(O)c1 [dopamine]
inactive: 1 nM -0.56% | 8.33 nM 0.74% | 100 nM -0.35% | 833.33 nM 0.38% | 10000 nM 0.14%

O=C(O)CCCCC(=O)O [adipic-acid]
inactive: 1 nM -3.52% | 8.33 nM -3% | 100 nM -0.01% | 833.33 nM -2.5% | 10000 nM -1.83%

c1ccc2nc(C3=NCCN3)cnc2c1
inactive: 1 nM 2.54% | 8.33 nM 1.85% | 100 nM 1.24% | 833.33 nM 4.82% | 10000 nM 2.03%

COc1cc(N)c(Cl)cc1C(=O)CCC1CCN(CCNS(C)(=O)=O)CC1
inactive: 1 nM -0.46% | 8.33 nM -0.03% | 100 nM 0.79% | 833.33 nM 0.95% | 10000 nM -0.74%

N[C@H]1C[C@@H]1c1ccc(-c2cccc(O)c2)cc1
inactive: 1 nM 1.62% | 8.33 nM -1.45% | 100 nM -0.41% | 833.33 nM -1.63% | 10000 nM -0.24%
